The values that follow come from PubChem BioAssay (Tox21).

Several values for one entry are separate records, joined by “and”; a condition that tells them apart may be missing. Equal entries are not always repeated. Inconclusive results are not listed. A call without a number means that no potency is given here. More than one record can exist for a structure, and the calls need not agree. Activity calls are given as the source filed them. The call rests on the fitted dose curve.
Potency means the concentration at half of the fitted maximal effect.

For this assay, the target named is Retinoic acid receptor RXR-alpha (Homo sapiens) (UniProt P19793). As to the kind of experiment: qHTS assay to identify small molecule agonists of the RXR signaling pathway (AID 1159527). Further: nearly all actives have a fitted effect of over 35% in size. Conditions: HEK293T RXRa-UAS-bla, beta-lactamase ratio, 16 h; series mostly up to 76.8 µM; activation: at the top concentration. The source says: U.S. Tox21 Program National Center for Advancing Translational Sciences [NCATS] NIH Chemical Genomics Center [NCGC] U.S. Environmental Protection Agency [EPA] National Institutes of Environmental Health Sciences [NIEHS] National Toxicology Program [NTP] U.S. Food and Drug Administration [FDA] Tox21 Assay Overview: The Retinoid X receptor (RXR), a nuclear hormone receptor expressed in liver, spleen, placenta, epidermis, central nervous system. These receptors are able to form homo and heterodimers with other nuclear receptors and due to this heterodimerizing ability, RXR functions as master regulators producing diverse physiological effects. Three subtypes of RXR exist; alpha, beta and gamma. Retinoid X receptor alpha (RXR-alpha) has potential roles in metabolic signaling pathways, skin alopecia, dermal cysts, cardiac development, insulin sensitization etc. Therefore screening environmental chemicals on RXR-alpha signaling can be used for the studies focused on such therapeutic applications. For quantification of RXR-alpha ligands signaling, GeneBLAzer RXR alpha-UAS-bla HEK 293T (Life Technologies, Carlsbad, CA) cells containing a beta-lactamase reporter-gene under control of Retinoid X receptor-alpha response element were used to screen Tox21 10K library.
Retinoic acid receptor RXR-alpha (Homo sapiens), sequence (P19793 whole entry, looked up): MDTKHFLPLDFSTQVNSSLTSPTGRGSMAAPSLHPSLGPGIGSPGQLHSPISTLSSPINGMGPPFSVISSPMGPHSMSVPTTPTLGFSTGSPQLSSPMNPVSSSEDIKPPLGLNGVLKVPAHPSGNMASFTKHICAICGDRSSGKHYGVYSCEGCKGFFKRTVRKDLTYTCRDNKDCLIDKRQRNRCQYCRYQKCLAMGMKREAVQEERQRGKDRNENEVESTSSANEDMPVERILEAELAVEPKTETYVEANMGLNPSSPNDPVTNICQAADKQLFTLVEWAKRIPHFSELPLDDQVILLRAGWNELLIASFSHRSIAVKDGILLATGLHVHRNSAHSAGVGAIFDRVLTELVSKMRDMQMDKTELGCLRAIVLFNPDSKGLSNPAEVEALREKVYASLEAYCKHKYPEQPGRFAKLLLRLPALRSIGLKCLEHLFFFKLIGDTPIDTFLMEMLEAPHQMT
Tox21 Assay Protocol Summary: RXR-alpha HEK 293T cells were dispensed at 2,000 cells/6 uL of assay medium containing 2% charcoal-stripped FBS using a Multidrop Combi (ThermoFisher Scientific, Waltham, MA) dispenser. The assay was performed in black wall/clear-bottom 1536-well plates (Greiner Bio-One North America Inc. Monroe, NC). 9-cis retinoic acid was used as a positive control in the agonist mode screen. After the assay plates were incubated at 37 C and 5% CO2 for 5 hr, 23 nL of compounds dissolved in DMSO, positive controls or DMSO only were transferred to the assay plate by a Pintool station (Kalypsys, San Diego, CA). The assay plates were incubated at 37 C and 5% CO2 for 16 hr. One uL of LiveBLAzer B/G FRET substrate (Life Technologies) was added using a Flying Reagent Dispenser (Aurora Discovery, San Diego, CA) and the plates were incubated at room temperature for 2 hr. Fluorescence intensity (405 nm excitation, 460/530 nm emission) was measured using an Envision plate reader (PerkinElmer, Shelton, CT).
On to `NCCN1CCNCC1`, for which the Potency entry was “inactive”.

Take `CCCCCC(=O)O`: the “activation” value is 8.3% (inactive). Turning to `CC(O)CC(C)(C)O` (stereo not given), the Potency entry is “inactive”. On to `c1ccc(Oc2ccccc2)cc1`, for which the “activation” value was 10.6% (inactive). `O=C(O)/C=C/C(=O)O`: the Potency result was “inactive”. As for `O=C1c2ccccc2CCc2ccccc21`, the “activation” value is -18.9% [at 35.3 µM] (inactive). `CC(C)(C#N)c1cc(Cn2cncn2)cc(C(C)(C)C#N)c1`: the Potency result was “inactive”. On the same count and under the same terms, the result for `C=C(C)CNCC` reads “inactive”. Take `O=C(O)Cn1c(=O)n(Cc2ccc(Br)cc2F)c(=O)c2ccc(Cl)cc21`: the “activation” value is 0.713% [at 35.3 µM] (inactive). For the molecule `O=C(O)c1cc2ccccc2cc1O`, the Potency result is “inactive”. With `CCCCCCO`, the Potency entry is “inactive”. Same read-out and setting: the result for `O=C(O)c1ccccc1C(=O)O` reads “inactive”; that for `CCCCC(C=O)CC` (stereo not given), “inactive”.

`CC(C)OP(=O)(CP(=O)(OC(C)C)OC(C)C)OC(C)C`: the Potency result was “inactive”. Still for that read-out and setting: next, `C[C@]12CCC(=O)C=C1CC[C@@H]1[C@@H]2[C@@H](O)C[C@@]2(C)[C@H]1CC[C@]2(O)C(=O)CO`: “inactive”; `CCCCCCCCCCCC(=O)OC`: “inactive”. The same measure, in the same setting: the result for `CC(=O)CC(C)(C)O` reads “inactive”; that for `CC(=O)CCC=C(C)C`, “inactive”.

As to `O=C(O)CCCCCCCCC(=O)O`, the “activation” value was 13.8% (inactive). The same measure, in the same setting: next, `COC(=O)c1cccnc1`: 5.75% [at 35.3 µM] (inactive).

On to `Cc1ccc(C(C)C)c(O)c1`, for which the Potency entry is “inactive”. On the same count and under the same terms, the result for `C=CCCCCCCCCC(=O)O` reads 43.6 µM (active). Same read-out and setting: next, `CCO[Si](CCC#N)(OCC)OCC`: “inactive”; `CCc1ccccc1CC`: “inactive”. `C=C(C)[C@H]1CC=C(C)C(=O)C1`: the “activation” value is 6.76% (inactive). For `C=CCc1ccc(OC)c(OC)c1`, the Potency entry was “inactive and 7.76 µM (active)”. Still for that read-out and setting: next, `CCCCOC(=O)c1ccc(N)cc1`: “inactive”. The same measure, in the same setting: next, `Cc1ccc2ncccc2c1`: “inactive and 13.8 µM (active)”. With `OCc1ccccc1`, the “activation” value is 9.11% (inactive). Take `N[C@H](Cc1c[nH]c2ccccc12)C(=O)O`: the Potency entry is “inactive”. On the same count and under the same terms, next, `COCCCN`: “inactive”. With `CCNc1cccc(C)c1`, the “activation” value was 11.4% (inactive). In the case of `CC(C)OC(=O)COc1ccc(Cl)cc1Cl`, the Potency result was “inactive”. Turning to `Cc1ccc(S(=O)(=O)N=C=O)cc1`, the “activation” value was 7.05% (inactive). Regarding `CC(C)CCCCCCCOC(=O)CCCCC(=O)OCCCCCCCC(C)C`, the “activation” value was -0.644% (inactive). `CC(C)c1cccc(C(C)C)c1`: the Potency entry was “inactive”. On the same count and under the same terms, next, `CN1C(=O)CC[C@H]1c1cccnc1`: “inactive”.

Turning to `C=Cc1ccc(C)cc1`, the “activation” value is -1.42% (inactive). On the same count and under the same terms, next, `CC1(C)S[C@@H]2[C@H](NC(=O)COc3ccccc3)C(=O)N2[C@H]1C(=O)O`: 14.2% (inactive). `O=C(O)c1ccc(S(=O)(=O)N(Cl)Cl)cc1`: the Potency result was “inactive”.
